“And” between values parts separate entries of the source, which are not always exact repeats. Identical values can stand only once. Values without a mark were called inactive. Inconclusive results are not listed. The source made the active and inactive calls. Unless noted, calls come from the whole dose curve; as a rule, active = well fitted curve in the direction sought with a large enough effect; inconclusive = small, poorly fitted or top-dose-only effect, or another doubt; inactive = no such curve, though single readings can be large; an effect the other way counts as inactive or inconclusive.

This note sets out measurements from PubChem BioAssay (NCATS).

Test [1] in a line: AP1 Signaling Pathway (AID 357; active = well fitted curve in either direction with a large enough effect, not every such curve was filed as active;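 note: ME-180 reporter cells stimulated with EGF at its EC50 level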). The settings on record: ME-180 AP-1-bla reporter, EGF-induced, beta-lactamase ratio, 5 h; series mostly up to 38 µM. A digest of the protocol:
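Cells are seeded overnight, exposed to compound titrations and an EC50 level of EGF for 5 hours at 37 °C, then loaded with CCF4 dye for 2.5 hours. Beta-lactamase activity under the AP-1 element is read as a blue/green ratio.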

A short description of test [2]: Stat Signaling Pathway (AID 446; active = well fitted curve in either direction with a large enough effect, not every such curve was filed as active;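 note: ME-180 cervical cancer cells given 40 pM IL-6 alongside compound; SIE-controlled beta-lactamase reporter measured as 460/530 nm FRET emission ratio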). Particulars: ME-180 SIE beta-lactamase reporter, IL-6 stimulated, 5 h; series mostly up to 38 µM. Put shortly: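 Screening format detects activators and inhibitors alike: ME-180 SIE-bla cells stimulated at 40 pM IL-6 for 5 hrs with compound, then dual-emission beta-lactamase read at 405 nm excitation.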
Test [3] deals with Glucocorticoid receptor (Homo sapiens) (UniProt P04150). The test is described as follows: GR-EFC Redistribution (AID 451; calls by dose curve; note: potency is the fitted concentration of half-maximal effect). The settings on record: CHO-K1 GR-EFC translocation, beta-gal luminescence, 2 h. A digest of the protocol: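 Translocation of GR-ED fusion to nuclear EA restores b-gal, read by luminescence after 1 h room-temperature detection. Engineered CHO-K1 biosensor cells, 1,000/well, exposed 2 h at 37 C to titrations up to 46 uM final.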

In test [4] the target is Mitogen-activated protein kinase 10 (Mus musculus) (UniProt Q61831). Nature of the test: JNK3 AlphaScreen Assay (AID 530; active = well fitted curve in either direction with a large enough effect, not every such curve was filed as active;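 note: kinase came from lysate of stimulated human HepG2 cells; signal reports phosphorylation of biotinylated GST-cJun 1-79 at Ser73 with 10 µM ATP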). Particulars: JNK3 lysate, c-Jun phosphorylation; series mostly up to 57.1 µM. Put shortly: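 Compound titrations were preincubated 15 minutes at room temperature with substrate, antibody and pre-activated JNK3-containing HepG2 lysate. Reactions were started with 10 uM ATP and stopped with EDTA-containing bead buffer for AlphaScreen detection.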
On the technique in general: Alpha assays give light when donor and acceptor beads are brought close together.

For test [5], the target named is 3',5'-cyclic-AMP phosphodiesterase 4B (Homo sapiens) (UniProt Q07343). Nature of the test: qHTS Assay for Inhibitors of PDE-IV (AID 607; active = well fitted activation curve with a large enough effect in the main read-out, with a control signal flat, not every such curve was filed as active). The settings on record: HEK293 ACTOne CNG channel cells, membrane potential fluorescence; series mostly up to 22.9 µM. Put shortly: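 The readout is membrane depolarisation from a cAMP-sensing CNG channel, detected with a potential dye at ex 535/em 590. Cells were HEK293-derived (endogenous PDE-IV) at 1000 cells/well, titrated up to 22.9 uM final.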
Background: In qHTS, concentration-response curves come from the screen itself.

For test [6], the target named is Guanine nucleotide-binding protein G(i) subunit alpha-1 (Homo sapiens) (UniProt P63096). Nature of the test: qHTS Assay for Inhibitors of RGS12 GoLoco Motif Activity (Green Fluorophore) (AID 879).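 Note: negative values mean loss of peptide binding seen as reduced polarization.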 The settings on record: Galphai1/FITC-RGS12 GoLoco peptide, fluorescence polarization; series mostly up to 57.1 µM. Put shortly:
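Fluorescence polarization assay: 50 nM Gαi1 with 10 nM FITC-labeled RGS12 GoLoco peptide in 10 mM Tris pH 7.5, 150 mM NaCl, 0.1 mM GDP, 0.05% NP40, 10 min at room temperature with compound.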

Test [7] concerns the target Pyruvate kinase (Leishmania mexicana) (UniProt Q27686). Nature of the test: qHTS Validation Assay for Inhibitors of Leishmania Mexicana Pyruvate Kinase (AID 945). Particulars: purified L. mexicana pyruvate kinase, enzyme activity, E451W mutant enzyme; series mostly up to 57.5 µM. A digest of the protocol:
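LmPYK E451W 0.2 nM; 0.5 mM PEP, 0.1 mM ADP, 7 mM MgCl2, 50 mM KCl, imidazole pH 7.2, 0.01% Tween 20, 0.05% BSA; 1 h RT; PKLight luminescence; DMSO-normalized.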

In test [8] the target is Pyruvate kinase PKM (Homo sapiens) (UniProt P14618). The test is described as follows: qHTS Assay for Activators of Human Muscle Pyruvate Kinase (AID 954; active = well fitted curve in the direction sought with a large enough effect, not every such curve was filed as active). The settings on record: purified human muscle pyruvate kinase, luciferase-coupled luminescence, 1 h; series mostly up to 57.5 µM. Put shortly: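 Reaction: 0.1 nM purified PKM2 with 0.5 mM phosphoenolpyruvate and 0.1 mM ADP, room temperature, 1 h. Readout: luciferase-based ATP luminescence after stop reagent. Activators judged against a 0.3 nM enzyme column.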

Test [9] addresses Alpha-galactosidase A (Homo sapiens) (UniProt P06280). Nature of the test: Counterscreen for Glucocerebrosidase Inhibitors: qHTS Assay for Human alpha-Galactosidase at pH 4.5 (AID 992). Particulars: purified enzyme, fluorogenic substrate; series mostly up to 76.9 µM. Put shortly:
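Concentration-response curves (0.7 nM to 77 uM final) were modeled with the Hill equation to give AC50. Reactions: 2 nM enzyme, 80 uM fluorogenic alpha-galactoside, pH 4.5 citric acid buffer, 20 min, room temperature.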
(In general: A counterscreen serves to expose hits that act by an unwanted route or on another target.)

Test [10] addresses alpha-glucosidase (Oryza sativa, rice) (UniProt Q653V4). The test is described as follows: Counterscreen for Glucocerebrosidase Inhibitors: qHTS Assay for Rice alpha-Glucosidase at pH 5.0 (AID 997). The settings on record: rice alpha-glucosidase enzyme activity; series mostly up to 76.9 µM. Put shortly:
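Rice alpha-glucosidase (4 nM final) with 400 uM 4-methylumbelliferyl-alpha-D-glucopyranoside in citrate buffer pH 5.0, 20 min at room temperature, stopped at pH 10; fluorescence 365/440 nm, compounds 0.7 nM–77 uM, AC50 from Hill fits.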

Test [11] has as its target Alpha-galactosidase (Coffea arabica) (UniProt Q42656). Nature of the test: Counterscreen for Glucocerebrosidase Inhibitors: qHTS Assay for Coffee Bean alpha-Galactosidase at pH 5.9 (AID 998). Particulars: coffee bean alpha-galactosidase enzyme assay; series mostly up to 76.9 µM. A digest of the protocol:
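Compounds were titrated from 0.7 nM to 77 uM against green coffee bean alpha-galactosidase (2 nM) using 80 uM fluorogenic 4-methylumbelliferyl substrate. After 20 min at room temperature, reactions were stopped at pH 10 and read by fluorescence.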

Test [12] addresses Ubiquitin carboxyl-terminal hydrolase 1 (Homo sapiens) (UniProt O94782). The test is described as follows: Inhibitors of USP1/UAF1: Pilot qHTS (AID 504865).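 Note: rhodamine fluorescence freed from ubiquitin-rhodamine substrate followed over time; top concentration of the series differs between compounds; nearly all actives have a fitted effect of over 35% in size.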 The settings on record: purified USP1/UAF1, Ub-rhodamine cleavage fluorescence; series mostly up to 114 µM. Put shortly: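 In 50mM HEPES pH 7.8 containing 0.5mM EDTA, 1mM TCEP, 0.1 mg/ml BSA and 0.01% Tween-20, 1nM USP1/UAF1 is exposed to compound for 15 min, then Ub-Rho (150nM final) is added and fluorescence is read over time.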

The target in test [13] is DNA dC->dU-editing enzyme APOBEC-3G (Homo sapiens) (UniProt Q9HC16). The test is described as follows: qHTS for inhibitors of Vif-A3G interactions: Validation (AID 588379). The settings on record: Vif-A3G protein interaction assay; series mostly up to 46.1 µM. A digest of the protocol:
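HeLa cells stably expressing Vif and A3G-eYFP, 700 cells/well, incubated overnight at 37 deg C, then exposed to compound overnight at 37 deg C. Inhibition of Vif-mediated degradation read as increased yellow fluorescence (Ex 488/Em 500-530) by laser-scanning cytometry.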

Test [14] deals with Zika virus NS2B-NS3 protease. The test is described as follows: Primary screen GU AMC qHTS for Zika virus inhibitors (AID 1347154). Note: nearly all actives have a fitted effect of over 70% in size. Particulars: Zika NS2B-NS3 unlinked protease, AMC fluorogenic substrate; series mostly up to 54.1 µM. A digest of the protocol: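 Fluorogenic AMC-substrate cleavage by noncovalent NS2B-NS3 protease complex (25 nM, pH 8.0 Tris buffer with Tween 20) followed for 15 minutes at room temperature (~20% conversion). Percent inhibition from ex340/em450 signal change, fitted by 4-parameter Hill equation.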

Test [15] is described as follows: Primary qHTS for small molecule stabilizers of the endoplasmic reticulum resident proteome: Secreted ER Calcium Modulated Protein (SERCaMP) assay (AID 1508630). Particulars: SH-SY5Y GLuc-SERCaMP (Gaussia luciferase released on ER calcium loss) secretion, thapsigargin, luminescence; series mostly up to 38.4 µM. Put shortly: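 GLuc-SERCaMP-expressing SH-SY5Y cells, pretreated 16 h with compound, are challenged with thapsigargin to empty ER calcium stores; after 4 h, coelenterazine is added directly to the medium and luminescence is imaged.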

The target in test [16] is Glucocorticoid receptor (Homo sapiens) (UniProt P04150). Nature of the test: GR-GFP Redistribution (AID 450;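 active = compounds whose dose series gives a full or clear partial fitted curve of increased nuclear translocation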; note: potency is the fitted concentration of half-maximal effect). The settings on record: U2OS GR-GFP nuclear translocation, laser cytometry, 2 h.
The target of test [17] is Cytochrome P450 3A4 (Homo sapiens) (UniProt P08684). Nature of the test: qHTS Assay for Activators of Cytochrome P450 3A4 (AID 885). Note: nearly all actives have a fitted effect of over 65% in size. The settings on record: recombinant CYP3A4, Luciferin-PPXE luminescence, 60 min; series mostly up to 57.1 µM. A digest of the protocol: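 Steps: enzyme/substrate mix dispensed; compound added, 10 min RT; NADPH regeneration solution added, 60 min RT; luciferin detection buffer stops reaction; 20 min later luminescence measured.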

Test [18] concerns the target Cytochrome P450 2D6 (Homo sapiens) (UniProt P10635). The test is described as follows: qHTS Assay for Inhibitors and Substrates of Cytochrome P450 2D6 (AID 891). Note: potency is the fitted concentration of half-maximal effect; nearly all actives have a fitted effect of over 60% in size. The settings on record: recombinant CYP2D6, luciferin-ME EGE luminescence; series mostly up to 57.1 µM. Put shortly: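 Human CYP2D6 (5 nM) with 30 uM Luciferin-ME EGE (at Km) in 100 mM KPO4, compound preincubated 10 min, then NADPH regeneration system for 60 min at room temperature. Luciferin read by luminescence; normalized to 1.43 uM quinidine.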

Test [19] addresses Cytochrome P450 1A2 (Homo sapiens) (UniProt P05177). Nature of the test: p450-cyp1a2 (AID 410; calls by dose curve; note: potency is the fitted concentration of half-maximal effect). The settings on record: recombinant CYP1A2, luciferin-ME demethylation, luminescence; series mostly up to 57 µM. Put shortly: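 Luminescent readout of luciferin formed from Luciferin-ME by human CYP1A2; data normalized against complete inhibition by 57 uM furafylline. Enzyme 20nM, substrate 100uM at Km, 100mM KPO4 buffer, 60 min reaction at room temperature.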

3',5'-cyclic-AMP phosphodiesterase 4B (Homo sapiens), sequence (Q07343 whole entry, looked up): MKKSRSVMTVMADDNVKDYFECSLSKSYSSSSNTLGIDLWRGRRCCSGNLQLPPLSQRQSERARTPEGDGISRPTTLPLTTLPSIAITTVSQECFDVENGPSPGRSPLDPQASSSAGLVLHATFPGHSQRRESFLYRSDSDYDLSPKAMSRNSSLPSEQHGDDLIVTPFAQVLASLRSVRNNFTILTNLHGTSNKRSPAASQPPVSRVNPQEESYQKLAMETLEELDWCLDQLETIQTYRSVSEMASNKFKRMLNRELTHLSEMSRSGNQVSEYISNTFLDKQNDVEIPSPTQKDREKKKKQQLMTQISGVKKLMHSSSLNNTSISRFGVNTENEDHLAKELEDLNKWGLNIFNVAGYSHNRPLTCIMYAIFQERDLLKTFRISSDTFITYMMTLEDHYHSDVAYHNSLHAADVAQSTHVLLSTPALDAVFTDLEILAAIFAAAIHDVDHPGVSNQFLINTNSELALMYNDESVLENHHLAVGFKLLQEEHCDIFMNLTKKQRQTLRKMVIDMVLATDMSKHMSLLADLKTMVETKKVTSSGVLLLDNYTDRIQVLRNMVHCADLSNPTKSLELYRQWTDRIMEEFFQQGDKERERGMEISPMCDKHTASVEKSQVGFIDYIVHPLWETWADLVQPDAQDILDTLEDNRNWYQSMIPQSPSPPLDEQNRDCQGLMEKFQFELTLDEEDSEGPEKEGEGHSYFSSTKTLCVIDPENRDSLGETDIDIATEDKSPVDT
Ubiquitin carboxyl-terminal hydrolase 1 (Homo sapiens), sequence (O94782 whole entry, looked up): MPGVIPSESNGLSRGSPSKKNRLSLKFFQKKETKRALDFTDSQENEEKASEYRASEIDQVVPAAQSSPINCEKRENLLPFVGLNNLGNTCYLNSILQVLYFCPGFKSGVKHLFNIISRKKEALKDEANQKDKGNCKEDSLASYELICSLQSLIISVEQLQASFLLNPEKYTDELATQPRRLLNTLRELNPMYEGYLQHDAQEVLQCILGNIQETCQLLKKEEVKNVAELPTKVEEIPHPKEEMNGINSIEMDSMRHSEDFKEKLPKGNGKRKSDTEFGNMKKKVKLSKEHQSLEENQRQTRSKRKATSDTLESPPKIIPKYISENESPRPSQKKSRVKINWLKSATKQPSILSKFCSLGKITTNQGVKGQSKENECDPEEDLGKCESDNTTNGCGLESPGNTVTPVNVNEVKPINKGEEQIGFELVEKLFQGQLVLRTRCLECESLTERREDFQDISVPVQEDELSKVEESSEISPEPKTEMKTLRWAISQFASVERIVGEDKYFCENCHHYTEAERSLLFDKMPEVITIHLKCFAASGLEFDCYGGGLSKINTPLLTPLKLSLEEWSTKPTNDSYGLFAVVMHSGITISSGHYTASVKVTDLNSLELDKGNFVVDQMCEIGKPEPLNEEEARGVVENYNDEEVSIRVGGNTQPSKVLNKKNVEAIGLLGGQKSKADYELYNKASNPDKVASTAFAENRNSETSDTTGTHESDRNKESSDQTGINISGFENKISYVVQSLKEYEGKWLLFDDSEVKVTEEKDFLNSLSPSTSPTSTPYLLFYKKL
Glucocorticoid receptor (Homo sapiens), sequence (P04150 whole entry, looked up, the tested form may be a part): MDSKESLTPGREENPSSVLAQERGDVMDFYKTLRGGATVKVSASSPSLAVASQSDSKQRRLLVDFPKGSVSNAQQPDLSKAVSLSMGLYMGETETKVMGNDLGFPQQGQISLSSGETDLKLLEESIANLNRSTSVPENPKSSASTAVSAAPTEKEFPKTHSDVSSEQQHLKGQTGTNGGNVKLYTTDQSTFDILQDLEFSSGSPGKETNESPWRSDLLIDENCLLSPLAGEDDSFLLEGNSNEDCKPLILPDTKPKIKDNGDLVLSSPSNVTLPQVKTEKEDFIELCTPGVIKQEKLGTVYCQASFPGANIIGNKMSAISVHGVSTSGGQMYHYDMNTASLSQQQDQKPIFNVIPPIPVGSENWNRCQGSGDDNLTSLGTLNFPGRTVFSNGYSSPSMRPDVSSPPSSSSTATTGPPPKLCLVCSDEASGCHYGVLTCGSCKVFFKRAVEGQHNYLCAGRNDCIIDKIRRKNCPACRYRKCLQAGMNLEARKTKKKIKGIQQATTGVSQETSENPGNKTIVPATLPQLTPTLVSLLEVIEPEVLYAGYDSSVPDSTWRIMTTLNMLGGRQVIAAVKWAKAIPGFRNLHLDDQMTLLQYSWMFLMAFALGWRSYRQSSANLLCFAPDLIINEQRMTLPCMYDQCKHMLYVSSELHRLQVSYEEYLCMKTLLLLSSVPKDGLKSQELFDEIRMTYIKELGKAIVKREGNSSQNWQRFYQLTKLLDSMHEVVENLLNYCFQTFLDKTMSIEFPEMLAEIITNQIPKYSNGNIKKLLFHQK
Cytochrome P450 3A4 (Homo sapiens), sequence (P08684 whole entry, looked up): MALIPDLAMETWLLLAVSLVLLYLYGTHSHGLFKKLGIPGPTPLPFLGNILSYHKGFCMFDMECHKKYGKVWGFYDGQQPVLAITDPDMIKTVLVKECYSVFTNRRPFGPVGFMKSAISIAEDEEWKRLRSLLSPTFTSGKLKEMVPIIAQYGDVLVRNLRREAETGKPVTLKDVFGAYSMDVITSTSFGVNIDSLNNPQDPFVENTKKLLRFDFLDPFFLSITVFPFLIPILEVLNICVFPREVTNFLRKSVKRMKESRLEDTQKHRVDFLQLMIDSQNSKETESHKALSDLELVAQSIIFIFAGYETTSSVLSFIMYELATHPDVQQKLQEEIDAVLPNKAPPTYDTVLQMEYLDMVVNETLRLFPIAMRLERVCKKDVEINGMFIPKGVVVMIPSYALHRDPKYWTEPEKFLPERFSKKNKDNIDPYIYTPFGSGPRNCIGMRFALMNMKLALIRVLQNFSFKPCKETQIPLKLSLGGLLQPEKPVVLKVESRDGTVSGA
Cytochrome P450 2D6 (Homo sapiens), sequence (P10635 whole entry, looked up): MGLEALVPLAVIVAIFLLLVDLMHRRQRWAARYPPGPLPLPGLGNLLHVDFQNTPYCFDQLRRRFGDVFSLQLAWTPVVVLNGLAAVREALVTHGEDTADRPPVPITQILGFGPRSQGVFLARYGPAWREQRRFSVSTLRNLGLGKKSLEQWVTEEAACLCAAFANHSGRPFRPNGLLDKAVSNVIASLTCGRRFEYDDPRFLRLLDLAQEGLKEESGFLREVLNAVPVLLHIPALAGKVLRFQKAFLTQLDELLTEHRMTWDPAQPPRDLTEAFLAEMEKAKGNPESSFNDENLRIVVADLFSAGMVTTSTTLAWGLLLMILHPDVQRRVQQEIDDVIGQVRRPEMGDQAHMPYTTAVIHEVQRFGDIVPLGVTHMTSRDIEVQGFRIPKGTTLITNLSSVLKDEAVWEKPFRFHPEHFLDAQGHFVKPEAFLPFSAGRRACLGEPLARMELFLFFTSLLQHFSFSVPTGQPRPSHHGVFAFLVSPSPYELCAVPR
DNA dC->dU-editing enzyme APOBEC-3G (Homo sapiens), sequence (Q9HC16 whole entry, looked up): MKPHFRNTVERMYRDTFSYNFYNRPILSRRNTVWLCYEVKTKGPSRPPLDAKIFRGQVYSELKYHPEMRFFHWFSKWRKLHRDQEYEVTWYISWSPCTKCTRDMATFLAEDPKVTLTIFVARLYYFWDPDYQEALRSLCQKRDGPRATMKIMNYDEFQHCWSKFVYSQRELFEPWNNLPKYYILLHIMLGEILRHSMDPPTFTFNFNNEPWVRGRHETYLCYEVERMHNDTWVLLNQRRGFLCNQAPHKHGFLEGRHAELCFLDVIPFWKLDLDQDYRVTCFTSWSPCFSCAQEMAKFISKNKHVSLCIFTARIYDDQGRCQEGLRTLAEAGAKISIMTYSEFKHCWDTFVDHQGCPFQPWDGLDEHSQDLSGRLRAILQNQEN
Cytochrome P450 1A2 (Homo sapiens), sequence (P05177 whole entry, looked up): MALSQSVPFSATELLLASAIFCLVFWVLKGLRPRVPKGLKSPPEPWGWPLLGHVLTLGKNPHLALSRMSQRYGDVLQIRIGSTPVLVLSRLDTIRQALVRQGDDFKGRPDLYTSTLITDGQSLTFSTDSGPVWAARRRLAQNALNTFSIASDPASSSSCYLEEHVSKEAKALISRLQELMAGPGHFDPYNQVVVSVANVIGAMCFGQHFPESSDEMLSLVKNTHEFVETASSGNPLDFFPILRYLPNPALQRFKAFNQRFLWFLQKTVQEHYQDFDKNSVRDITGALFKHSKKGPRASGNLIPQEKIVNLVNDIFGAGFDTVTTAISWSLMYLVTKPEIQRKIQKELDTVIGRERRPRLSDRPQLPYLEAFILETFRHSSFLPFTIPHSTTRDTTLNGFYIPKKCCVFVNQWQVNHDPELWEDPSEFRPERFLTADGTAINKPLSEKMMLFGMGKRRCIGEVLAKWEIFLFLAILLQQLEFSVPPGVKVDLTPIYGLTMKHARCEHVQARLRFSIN
Pyruvate kinase (Leishmania mexicana), sequence (Q27686 2-499 E452W): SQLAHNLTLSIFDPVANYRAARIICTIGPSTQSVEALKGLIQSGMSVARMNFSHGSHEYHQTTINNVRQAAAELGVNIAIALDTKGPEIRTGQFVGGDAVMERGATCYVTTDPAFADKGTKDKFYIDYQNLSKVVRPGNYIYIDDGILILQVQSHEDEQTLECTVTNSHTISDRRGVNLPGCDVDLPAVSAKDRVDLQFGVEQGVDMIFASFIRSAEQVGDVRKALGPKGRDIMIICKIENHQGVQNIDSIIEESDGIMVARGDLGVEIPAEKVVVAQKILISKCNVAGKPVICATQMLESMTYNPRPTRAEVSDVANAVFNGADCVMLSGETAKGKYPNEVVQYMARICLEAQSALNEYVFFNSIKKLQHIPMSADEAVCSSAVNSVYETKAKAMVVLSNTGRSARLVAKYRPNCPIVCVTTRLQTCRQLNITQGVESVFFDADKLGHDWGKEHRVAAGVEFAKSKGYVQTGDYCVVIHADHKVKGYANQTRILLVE

`C[C@H](N)Cc1cnc[nH]1`: the outcome in [1], in test [2], in [4], in test [6], in test [7] and in [8] was inactive. The result in test [9], in [10] and in test [11] was inactive. Also, in [3], the Potency is over 46 µM. Moreover, the Potency entry in test [5], in test [12], in test [13], in test [14] and in [15] was “inactive” each time.
Turning to `O=C(/C=C\c1ccc(Cl)cc1)N[C@@]12CCC(=O)[C@@H]3Oc4c(O)ccc5c4[C@@]31CCN(CC1CC1)[C@@H]2C5`, the Potency is 1.63 µM (active) in test [16], over 46 µM in test [3] and 5.01 µM (active) in test [18]. Besides, in [4], the call was inactive. Also, the Potency entry in test [17], in [12], in test [14] and in [15] was “inactive” throughout.
As for `COC(=O)CN1CN(c2ccccc2)C2(CCN(Cc3ccc4ccccc4c3)CC2)C1=O`, the Potency result in [19], in [5], in test [17], in [14] and in [15] was “inactive” throughout. Besides, the Potency in test [16] and in test [3] was over 46 µM each time. Moreover, the call in test [4] was inactive.
Take `C/C(=C\[C@@H](N)C(=O)O)CP(=O)(O)O`: the Potency in test [16] and in test [3] was over 46 µM in each case. The outcome in test [4] was inactive. The Potency entry in [12], in test [14] and in test [15] was “inactive” throughout.
Consider `CS(=O)(=O)Nc1ccc(Cc2noc(-c3ccc4[nH]cc(CCN)c4c3)n2)cc1`, for which the Potency in test [19] is 0.0316 µM (active); in test [3], over 46 µM; in test [18], 0.126 µM (active). Besides, the Potency entry in [17], in test [12], in [13], in [14] and in [15] was “inactive” each time.
With `Cn1cc(C(=O)C(=O)N[C@H]2CN3CCC2CC3)c2ccccc21`, the figures for the Potency in test [19], in [3] and in [18] were 15.8 µM (active), over 46 µM and 0.0631 µM (active), respectively. In addition, in test [4], the compound was classed as inactive. Besides, the Potency entry in [12], in [13], in test [14] and in test [15] was “inactive” in each case.
On to `C/C(=C\C=C/[C@@H](C)C(=O)O)[C@H]1CN[C@H](C(=O)O)[C@@H]1CC(=O)O`, for which the Potency entry in test [19], in test [12], in test [14] and in test [15] was “inactive” in each case. Besides, the Potency in test [3] was over 46 µM.
On to `O=C1NCN(c2ccccc2)C12CCN(C[C@H]1COc3ccccc3O1)CC2`, for which the result in test [1], in test [2], in [4], in test [6], in test [7] and in [8] was inactive. Moreover, the compound was classed as inactive in test [9], in [10] and in [11]. Besides, the Potency in [19] was 12.6 µM (active); in test [18], 126 nM (active) and 63.1 nM (active). Moreover, the Potency entry in test [5], in [13], in test [14] and in [15] was “inactive” throughout.
As for `CN(C(=O)Cc1ccccc1)[C@H](CN1CCCC1)c1ccccc1`, the Potency entry in test [19], in [12], in test [13], in [14] and in [15] was “inactive” throughout. In addition, the Potency in test [16] is over 46 µM; in [3], over 46 µM; in [18], 3.16 µM (active).
